In PMC7819943, “Rice protein-binding microarrays: a tool to detect cis-acting elements near promoter regions in rice”:
In all, about 39,000 sequences were measured (“fluorescence intensity (a.u.)”: median about 4,300, highest 2% from about 39,000 on). Only a selection was taken, and the highest values are over-represented in it overall.

Molecular target: T1, OsSMF1 (Oryza sativa, UniProt Q6ZLB0 1-436)
T1 sequence: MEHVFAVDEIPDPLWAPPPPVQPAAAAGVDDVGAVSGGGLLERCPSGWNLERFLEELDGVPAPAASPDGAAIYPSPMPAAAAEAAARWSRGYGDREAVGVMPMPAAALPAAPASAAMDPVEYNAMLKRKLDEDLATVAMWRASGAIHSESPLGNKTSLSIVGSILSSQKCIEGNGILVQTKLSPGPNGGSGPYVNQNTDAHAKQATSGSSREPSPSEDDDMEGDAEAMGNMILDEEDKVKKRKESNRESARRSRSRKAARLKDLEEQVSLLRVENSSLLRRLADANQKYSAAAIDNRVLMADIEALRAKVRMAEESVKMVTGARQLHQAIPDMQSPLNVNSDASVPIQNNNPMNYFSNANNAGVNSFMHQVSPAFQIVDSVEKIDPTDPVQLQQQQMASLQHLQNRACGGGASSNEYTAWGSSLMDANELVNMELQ
Experiment: protein-binding microarray (RPBM); PBS, 2% BSA, 51.3 ng/ul salmon testes DNA, 50 uM zinc acetate, 200 nM TF, 25 C, 1 h; high values mean tight binding
Details: protein: recombinant; tags: N-terminal polyhistidine and DsRed monomer fusion (pET32a); chain copies: 2; label: CyDye5-dUTP incorporated in the synthesized complementary strand; 3' TTTTT single-stranded linker to array surface; dsDNA, one strand shown
Summary of the method: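 An Axon 4000B scanner gave the binding signal as per-feature fluorescence intensity in arbitrary units. This followed washing of a custom Agilent array that had been incubated for 1 h at 25 °C with 200 nM protein in PBS, 2% BSA, salmon testes DNA and 50 µM zinc acetate. The proteins were transcription factors fused at the N-terminus to polyhistidine and DsRed, expressed in E. coli BL21-CodonPlus and purified on Ni–NTA.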

Sequence	binding signal
CCATCTCGGCCCATGAGGATGCTGACGTCACCGCGTCGTCCGGAGTCACCTAGTGCAG	42700 fluorescence intensity (a.u.)
ACTTGATCAGCACACTCTGGTGACATGACAGCTGTAAAGTCGGAGTCACCTAGTGCAG	4180 fluorescence intensity (a.u.)
TGATTATTTGTGAAATAAAATGAGATAAAATGTGATTTTACGGAGTCACCTAGTGCAG	28600 fluorescence intensity (a.u.)
TTTATTATTAGTTTACGTTTAATACTTCTAATTAGTATAACGGAGTCACCTAGTGCAG	3240 fluorescence intensity (a.u.)
TAGTTGTGACACGTAGAAGTTGAATTTTAACTTTTATGTTCGGAGTCACCTAGTGCAG	4370 fluorescence intensity (a.u.)
GGCAGCGACCACGACACGTCGTTGTTCCCTCTGCTCCCGCCGGAGTCACCTAGTGCAG	6470 fluorescence intensity (a.u.)
TGGAGGTTATGAATCATACTCGGACGATAGTTAAGGGAGTCGGAGTCACCTAGTGCAG	49700 fluorescence intensity (a.u.)
GAAAACTAGTCCAAAATGAGTCTTTGCTTCAATGCAAACGCGGAGTCACCTAGTGCAG	39000 fluorescence intensity (a.u.)
CATGCCAGGTCAGTCGGCATCCATGAAGACTGCACTGCACCGGAGTCACCTAGTGCAG	42600 fluorescence intensity (a.u.)
ATAGCATCCTGTACACTCAAGTCATCCCTGACACACACACCGGAGTCACCTAGTGCAG	3850 fluorescence intensity (a.u.)
TTCCTGACTTCCTCCTCCCTTTCTTCTCTCGCCGCCGAGACGGAGTCACCTAGTGCAG	41400 fluorescence intensity (a.u.)
TTAAAACTCAATTAATCACACGTTATTACCACCTCGTTTTCGGAGTCACCTAGTGCAG	3210 fluorescence intensity (a.u.)
TAACATAGTTGATATTGTTTAATGTCATGACAAAGAATGACGGAGTCACCTAGTGCAG	3580 fluorescence intensity (a.u.)
GGGATAGCAGGACACGTGTGTATAGCTGCTGCGCCTGCCTCGGAGTCACCTAGTGCAG	9260 fluorescence intensity (a.u.)
CAAACGGGACGAATTCCTAACCCTCGTCATCCGTCCCTTCCGGAGTCACCTAGTGCAG	4710 fluorescence intensity (a.u.)
AATAATGGGCTGAAAATATGTGACGCGAGGCGAGGGTCCCCGGAGTCACCTAGTGCAG	3260 fluorescence intensity (a.u.)
CGAGAGGTACCGCGCGCTGCCGGCGGAGAAGCGGGCGAGGCGGAGTCACCTAGTGCAG	41500 fluorescence intensity (a.u.)
TTTAATGATCTTATAAATTGTAATGCTGATAGGTGGTTATCGGAGTCACCTAGTGCAG	3590 fluorescence intensity (a.u.)
TTTTGCTTAGCTGTTCTGTAATTGTCGATTTGAATTGGATCGGAGTCACCTAGTGCAG	3500 fluorescence intensity (a.u.)
CCAATTTCCGACTTCATGAGATTTATGTCTTTGTGGTCAGCGGAGTCACCTAGTGCAG	3210 fluorescence intensity (a.u.)
CGTCGTGCCTACGGGCCGTTCGCGTGTCGTGTCGGCCCAACGGAGTCACCTAGTGCAG	3850 fluorescence intensity (a.u.)
GTAAGGCGTCCATGTGATGTCATTGTTGATGGGCAAGTGCCGGAGTCACCTAGTGCAG	6430 fluorescence intensity (a.u.)
CCCACATGTCGGTCCAATTCTCCCTCCAGCCACTCCCGACCGGAGTCACCTAGTGCAG	3220 fluorescence intensity (a.u.)
TTTTGGGCCTCCTGTGACCTACATGGGCCGCACTTCTTTCCGGAGTCACCTAGTGCAG	25900 fluorescence intensity (a.u.)

Sequence	binding signal
ACCCACACCTCGTCCCCGTCACCTCCTATATCATCGTCATCGGAGTCACCTAGTGCAG	6470 fluorescence intensity (a.u.)
CAGACCAGGGTTACTCTCCTCAACATTCTTAGCTCATAGACGGAGTCACCTAGTGCAG	47700 fluorescence intensity (a.u.)
GTTTGCGAGGAATAGCGGGAACGATCCGCGCCACCACGAACGGAGTCACCTAGTGCAG	18000 fluorescence intensity (a.u.)
GAGCGCGGAAGCCGGCGGCGGCCGTACGTGTTCGGCCGGCCGGAGTCACCTAGTGCAG	3410 fluorescence intensity (a.u.)
CTGCTGCCGTCGCAGAAGGTGCTGACATGGCCAGGGGTGGCGGAGTCACCTAGTGCAG	45300 fluorescence intensity (a.u.)
TTCCAGTCCACCGTGGCGGTGGCGCGTCAGCTTTCCAGCCCGGAGTCACCTAGTGCAG	12000 fluorescence intensity (a.u.)
ACTCGTGGAGCCGGTGATGACGTGCCCAAGCTAGAGACAGCGGAGTCACCTAGTGCAG	7230 fluorescence intensity (a.u.)
TCCTTGATCCTTTATTTGATATTTGTTTAGATATATAATTCGGAGTCACCTAGTGCAG	37900 fluorescence intensity (a.u.)
TGGCAAATAGTTCCGTGATGTCAGCTTGGAAGCATCCTGCCGGAGTCACCTAGTGCAG	6410 fluorescence intensity (a.u.)
CCAGTAATCCTCCTCCTGCTGCCTCAGCTCCTCTTCTGTACGGAGTCACCTAGTGCAG	50800 fluorescence intensity (a.u.)
ATCAGCAACAATCAGGCTCCTGTGCGGTAAGTCCAACATTCGGAGTCACCTAGTGCAG	6700 fluorescence intensity (a.u.)
TGCGATTGATTCGGTATTAGAGCCTGCATACGTGTCATCTCGGAGTCACCTAGTGCAG	22100 fluorescence intensity (a.u.)
CACTCCTCTGCTGCTCGTCGTCAATGCCATCCTCATCATGCGGAGTCACCTAGTGCAG	3330 fluorescence intensity (a.u.)
TGAGGATGCAAGAGAATCCTAAAAGGTAAGGCAGCATGCACGGAGTCACCTAGTGCAG	44100 fluorescence intensity (a.u.)
AAAAGTAATTTATAAATAAAATTTCTATATACGTGTTCTTCGGAGTCACCTAGTGCAG	3220 fluorescence intensity (a.u.)
GTGCCATCTAAGCGTCACGTCAAACACCACATACCAGGTCCGGAGTCACCTAGTGCAG	3140 fluorescence intensity (a.u.)
GATTAATACGACTACTGTCATACGTACTGTACATGTCATGCGGAGTCACCTAGTGCAG	3720 fluorescence intensity (a.u.)
TGTATTTTCTGACGTTGGTAGCACGGTAGCACCCGATATTCGGAGTCACCTAGTGCAG	4250 fluorescence intensity (a.u.)
GCGCGCGCCACCGCACCCGCGACGCCGACGTGTTCATGACCGGAGTCACCTAGTGCAG	5890 fluorescence intensity (a.u.)
GAGAGAGAGAGGGGACCAACTGAAAAGAGAGAGAAGCTAGCGGAGTCACCTAGTGCAG	31200 fluorescence intensity (a.u.)
CTCGGGGTTAAGCAGAGGTTATCGTCCCCGCCGCAGGTTACGGAGTCACCTAGTGCAG	4020 fluorescence intensity (a.u.)
TGAACCCCACATGTCAGCTTTACTACTCCCTTCTTCCCTACGGAGTCACCTAGTGCAG	4350 fluorescence intensity (a.u.)
TTAATGTCCGAACACCTCATACAACGTGACGCGTCAAAACCGGAGTCACCTAGTGCAG	6890 fluorescence intensity (a.u.)
